Test results taken from PubChem BioAssay (NCI).
The panel holds about 83,000 compounds, 20% with a hit somewhere; the sample as a whole holds those more often.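 Each cell line was grown in a 96-well plate and treated with one concentration of compound for 48 hours. Values below 10 were considered active.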 Unmarked numbers belong to inactive results. Calls of active or inactive are those of the source.

System: SN12C renal
Experiment: NCI-60 one-dose screen, 48 h (100 = growth as untreated, 0 = no growth, -100 = all killed)
Details: 1 µM
Procedure: Growth inhibition of the SN12C human tumor cell line is measured as a screen for anti-cancer activity. Cells are grown in 96 well plates and exposed to the test compound for 48 hours. Compounds are tested at a single concentration, which is 10^-5 M for most compounds. The reported endpoint is percent growth (GI% or GIPRCNT), where numbers from 0 - 100% represent growth inhibition, and numbers from -100% - 0 represent cell death. For example, a value of 40 represents 60% growth inhibition. A value of 0 means no net growth occurred over the course of the experiment. A value of -40 indicates 40% of cells at the beginning of the experiment died by the end of the experiment. A value of -100 means all cells are dead at the end of the experiment.
NCI-60 Human Tumor Cell Lines Screen was performed using the standard one-dose NCI protocol, which is described in more detail at https://dtp.cancer.gov/discovery_development/nci-60/default.htm.
Compounds with GIPRCNT values below 10 were considered active. Activity score was based on GIPRCNT using the following formula: […]
Score is 0 for GIPRCNT values of 100 or above, 50 for GIPRCNT values of 0, and 100 for GIPRCNT values of -100.

SMILES | growth [%]
CC/C(=C(/c1ccc(O)cc1)c1ccc(OCCN(C)C(=O)CCOCCNC(=O)Cc2ccc3c(c2)CN([C@@H]2CCC(=O)NC2=O)C3=O)cc1)c1ccccc1 | 89
CC/C(=C(\c1ccc(O)cc1)c1ccc(OCCN(C)C(=O)CCOCCNC(=O)c2ccc3c(c2)CN([C@@H]2CCC(=O)NC2=O)C3=O)cc1)c1ccccc1 | 91.3
CC/C(=C(/c1ccc(O)cc1)c1ccc(OCCN(C)C(=O)COCCOCCNC(=O)Cc2ccc3c(c2)CN([C@@H]2CCC(=O)NC2=O)C3=O)cc1)c1ccccc1 | 88.7

Same assay, conditions: 10 µM

SMILES | growth [%]
CC/C(=C(/c1ccc(O)cc1)c1ccc(OCCN(C)C(=O)CCOCCNC(=O)Cc2ccc3c(c2)CN([C@@H]2CCC(=O)NC2=O)C3=O)cc1)c1ccccc1 | 78
CC/C(=C(\c1ccc(O)cc1)c1ccc(OCCN(C)C(=O)CCOCCNC(=O)c2ccc3c(c2)CN([C@@H]2CCC(=O)NC2=O)C3=O)cc1)c1ccccc1 | 95.7
CC/C(=C(/c1ccc(O)cc1)c1ccc(OCCN(C)C(=O)COCCOCCNC(=O)Cc2ccc3c(c2)CN([C@@H]2CCC(=O)NC2=O)C3=O)cc1)c1ccccc1 | 53.5

Same assay, conditions: 10 µM unless noted

SMILES | growth
O=C1c2cccc3c(N4CCN(Cc5ccccc5)CC4)ccc(c23)C(=O)N1c1cccc(-c2nn(-c3ccccc3)cc2-c2nc3ccccc3s2)c1 | 101%
C/C(=N\Nc1ccc(S(N)(=O)=O)cc1)c1cnn(-c2cc(=O)[nH]c3ccc(Br)cc23)c1C | 61.2%
COc1ccc(-c2nc3ccc(-c4nnc(SCC(=O)Nc5ccc(/C(C)=N\O)cc5)o4)cc3[nH]2)cc1 | 80.1%
CCN1C(=O)N(CC)C2NNC(Sc3c(C(=O)O)c4ccccc4n(CC(C)C)c3=O)=NC21 (stereo not given) | 24.3%
S=C(Nc1ccc(OCc2nc3ccc(Cl)cc3[nH]2)cc1)NC1CCCCC1 | -80.6% (active)
O=C(N=Nc1c(O)[nH]c2ccc(Cl)cc12)c1ccc2nc(-c3ccc(Cl)cc3)[nH]c2c1 | -10.4% (active)
COc1ccccc1/C=C/c1cccc(NC(=S)NCCCCN(C)C)c1 | -96.6% (active)
N#CC1=C(c2cccs2)Nc2c(c(-c3ccccc3)nn2-c2ccccc2)C12C(=O)Nc1ccc(Br)cc12 (stereo not given) | -13.7% (active)
COC(=O)c1c(C(=O)OC)c2c3ccccc3c3ccccc3n2c1C(=O)C(C)(C)C | 87.3%
OCCn1cc(-c2nc3ccc4[nH]ncc4c3c3c2CCCC3)cn1 | 36.7%
O=C(CSc1nnc(-c2ccc(-c3nc4ccccc4[nH]3)cc2)o1)Nc1ccc(Br)cc1 | 21.9%
C/C(=N/O)c1ccc(NC(=O)CSc2nnc(-c3ccc(-c4nc5ccc(Cl)cc5[nH]4)cc3)o2)cc1 | -33.9% (active)
c1n[nH]cc1-c1nc2ccc3cn[nH]c3c2c2c1CCCC2 | 74.3%
COc1cc2cc(C(=O)N3C[C@@H](CCl)c4c3cc(OC(=O)N(CCC(=O)N3CCN(C)CC3)C3CCCCC3)c3ccccc43)[nH]c2c(OC)c1OC | -82.8% (active)
O=C(CSc1nc2sc3c(c2c(=O)n1-c1ccc(Cl)cc1)CCCC3)NNC(=O)c1ccc(F)cc1 | 40.1%
O=C(Nc1nc2ccc([N+](=O)[O-])cc2s1)Nc1ccc(Cl)cc1Cl | 29.4%
COC(=O)CSC1=C(C)C(=O)C(OC)=C(OC)C1=O | 96.2%

SMILES | growth
Cc1cnc2ccc(Oc3ccccc3-c3ccccc3)nn12 | 100%
COc1ccc2nc(NC(=O)c3ccc(N(C)C)cc3)sc2c1 | 85.6%
Oc1ccc(F)c(Nc2nc(SCCN3CCOCC3)nc3c2cnn3CC(Cl)c2ccc(Br)cc2)c1 (stereo not given) | 32.3%
CC(C)C[C@H](NC(=O)[C@@H]1CCCCCCCCCCC(=O)N[C@@H](CC(=O)N2CCC[C@@H]2C2CCCC2)C(=O)N1)B(O)O | -88.9% (active)
COc1ccc2c(c1)c(-c1cc(N)n3nc(-c4c[nH]c5ccccc45)cc3n1)cn2C | -81% (active)
COc1c(B(O)O)cc(F)cc1-c1nc2c(F)cc3[nH]ncc3c2c2c1CCCC2 | 17.2%
CN(C)c1nc(NCCNS(=O)(=O)c2ccc(C(=O)/C=C/c3ccccc3)cc2)nc(N2CCOCC2)n1 | 79.8%
COc1cccc(NC(=O)c2ccc(NC(=O)CCl)s2)c1 | -14.4% (active)
O=C(N/N=C/c1c[nH]c2ccccc12)Nc1ccc(F)c(Cl)c1 | 42.1%
Cc1cccc(C)c1Nc1nnc(-c2c[nH]c3ccccc23)o1 | 87.8%
COc1ccc(N=Nc2c(N)nn3c(-c4ccc(OC)c(OC)c4)ccnc23)cc1 | 88.5%
COc1ccc(S(=O)(=O)Nc2ccc(-c3ccc4c(c3)NC(=O)/C4=C\c3ccc[nH]3)cc2)cc1OC | -0.885% (active)
N#Cc1c(-c2ccc(F)cc2)nc(SCc2ccc(F)cc2)nc1N1CCNCC1 | -58.6% (active)
O=C1N/C(=N\c2nccs2)S/C1=C\c1ccc([N+](=O)[O-])cc1 | 11.9%
Nc1cc(-c2c[nH]c3ccc(F)cc23)nc2cc(-c3c[nH]c4ccccc34)nn12 | 41.2%
Clc1ccc(-c2nc3c4c(-c5ccccc5)c(-c5ccccc5)n(Cc5ccccc5)c4ncn3n2)cc1 | 0.356% (active)
COc1ccc(-c2cc(C(=O)N=Nc3c(O)[nH]c4ccc(Cl)cc34)c3ccccc3n2)cc1 | 51.4%
